Source: PubChem
ugtP null kill: growth inhibition of S. aureus ugtP deletion strain; AID 1259309; S. aureus RN4220 ugtP deletion, OD600 growth, 16 h; hit rate 0.54% among 330,000; growth inhibition, % (concentration not given with the values); in the data active = growth inhibition above about 68%;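 note: plate controls were untreated wells for no effect and antibiotic for full effect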
Mtb UGM inh: inhibitors of M. tuberculosis UDP-galactopyranose mutase; P9WIQ1; purified UGM, fluorescence polarization probe displacement; inhibition, % at 10 µM; hit rate 0.06% among 320,000; AID 504406; in the data active = inhibition above about 10%, passing the limit was not always enough; inconclusive = no clear call, values can overlap the other calls
Mtb betalactam: beta-lactam sensitization of Mtb H37Rv; M. tuberculosis H37Rv growth with meropenem, percent inhibition; inhibition, % at 25 µM; hit rate 0.27% among 330,000; call rule not given here;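 note: growth measured after seven days incubation then overnight dye step; 0% = bacteria only wells and 100% = bacteria with antibiotic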
Rv3671c inh: inhibits the M. tuberculosis serine protease Rv3671c. hit rate 0.048% among 320,000. inhibition, % at 5.96 µM; in the data active = inhibition above about 38%;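 note: extracellular domain of Rv3671c used as enzyme; 0% = enzyme with DMSO and 100% = no enzyme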
Target sequence (P9WHR9 whole entry, looked up, the tested form may be a part): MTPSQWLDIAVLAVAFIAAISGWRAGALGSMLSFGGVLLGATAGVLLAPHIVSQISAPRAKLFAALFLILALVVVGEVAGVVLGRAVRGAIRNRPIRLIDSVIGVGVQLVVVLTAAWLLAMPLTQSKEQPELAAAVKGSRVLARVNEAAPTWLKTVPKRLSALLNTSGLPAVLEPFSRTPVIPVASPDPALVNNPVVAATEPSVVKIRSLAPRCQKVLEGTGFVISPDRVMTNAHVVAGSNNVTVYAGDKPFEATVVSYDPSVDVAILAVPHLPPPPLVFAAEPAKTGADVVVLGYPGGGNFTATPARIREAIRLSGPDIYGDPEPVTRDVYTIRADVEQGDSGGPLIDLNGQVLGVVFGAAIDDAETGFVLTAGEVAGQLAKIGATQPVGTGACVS
RN4220 kill: S. aureus RN4220 growth inhibition; OD600, 16 h; inhibition, % (no concentration beside the values); hit rate 0.33% among 330,000; AID 1259311; in the data active = inhibition above about 85%;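 note: plate controls were untreated cells for no effect and reference antibiotic for full effect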
Mtb hypoxia inh: Mtb hypoxia fluorescent reporter inhibition; fluorescence inhibition, % (no concentration beside the values); M. tuberculosis hypoxia-regulated fluorescent reporter, fluorescence; hit rate 0.1% among 300,000; in the data active = fluorescence inhibition mostly above about 23%, no sharp cut-off; inactive = mostly below about 17%
Numbers without * were called inactive; ? = inconclusive; · = no result given. This is a sample that favours compounds with a hit; in the whole collection about 0.68% have one here.

SMILES	ugtP null kill	Mtb UGM inh	Mtb betalactam	Rv3671c inh	RN4220 kill	Mtb hypoxia inh
C[C@]12CCC(=O)C=C1CCC1C3CCC(C(=O)CO)[C@@]3(C=O)CC(O)C12 (stereo not given in full)	0	·	·	·	4	4
CCOC(=O)c1ccc(NC(=O)Cn2ncc(Cl)c(Cl)c2=O)cc1	-7	-2	100	-17	6	36*
Clc1cccc(CSc2nnc(-c3c[nH]c4ccccc34)o2)c1	-7	1	-8	-3	4	6
Cc1ccc2c(c1)C1C=CCC1C(C(=O)O)N2 (stereo not given)	·	1	6	10	·	·
Cc1c(Cl)cnn1CC(=O)NC1C(=O)N2C(C(=O)O)=C(CSc3nnnn3C)CSC12 (stereo not given)	100*	-3	27	0	100*	·
O=C(/C=C/c1cn(CC(O)CN2CCCCC2)c2ccccc12)c1cccs1 (stereo not given)	1	-2	99	-8	1	6
COC(=O)c1cc(COc2ccc3oc(C)c(C(=O)OC(C)C)c3c2)c(C)o1	96*	1	97	2	2	·
Cc1cccc(C(=O)NCC(=O)NNC(=O)c2ccccc2O)c1	3	-2	4	5	0	6
O=C(COC(=O)c1cccc(Cl)c1)Nc1cc(S(=O)(=O)N2CCOCC2)ccc1N1CCOCC1	-1	·	·	·	0	-8
COc1ccc(CN(C)C(=O)COC(=O)c2cc([N+](=O)[O-])ccc2N2CCCC2)c(OC)c1OC	5	0	-3	-13	4	22*
N=c1c2c(n(Cc3ccc(Cl)c(Cl)c3)c3c1CCC3)CCCC2	99*	1	2	7	91*	·
CN(C)C=C(C#N)C(=O)NN=Cc1ccc(F)cc1	-7	·	·	·	-1	-1
O=C(C[n+]1cc(-c2ccc(Cl)c(Cl)c2)n2c1CCC2)N1c2ccccc2Sc2ccccc21	101*	-2	101	2	100*	5
CCn1c(SCC(=O)NC(=O)NCc2ccco2)nc2sc(C)c(C)c2c1=O	-10	0	-2	-2	-10	38*
CC(=O)[C@@]1(O)CCC2C3CC(C)C4=CC(=O)C=C[C@]4(C)[C@@]3(F)C(O)C[C@@]21C (stereo not given in full)	4	·	·	·	5	5
CCCCCCSc1nsc(NC(=O)CC(C)C)n1	0	3	99	-5	3	16
Cc1nn(CC(=O)NC2C(=O)N3C(C(=O)O)=C(CSc4nnnn4C)CSC23)cc1Br (stereo not given)	99*	3	21	1	100*	·
Cc1c(Cl)c(C(F)F)nn1CC(=O)NC1C(=O)N2C(C(=O)O)=C(CSc3nnnn3C)CSC12 (stereo not given)	97*	·	·	·	100*	·
O=c1c(-c2nnc(SCc3ccc(Cl)c(Cl)c3)o2)cccn1Cc1ccccc1	86*	-1	-6	-4	-16	2
C=CCOC(=O)C1=CC(C2CCCCC2)CC(OCc2ccc(CO)cc2)O1 (stereo not given)	2	·	·	·	1	8
O=C(CC(=O)c1cc(Cl)ccc1O)c1ccccc1	100*	1	100	-3	100*	4
Cn1c(-c2ccccc2)c(C(=O)CCl)c2ccccc21	9	·	·	·	27	15
O=C(COc1ccccc1C=C1SC(=O)NC1=O)Nc1ccc(F)cc1	38	·	·	·	49	4
Cc1c(CCOC(=O)C23CC4CC(CC(C4)C2)C3)sc[n+]1Cc1ccccc1	71	0	49	-7	-7	-4
CC(C(=O)NC1C(=O)N2C(C(=O)O)=C(CSc3nnnn3C)CSC12)n1cc(Cl)cn1 (stereo not given)	100*	-5	18	4	100*	·
SMILES	ugtP null kill	Mtb UGM inh	Mtb betalactam	Rv3671c inh	RN4220 kill	Mtb hypoxia inh
CC(C)(C)c1ccc(NC(=O)COC(=O)c2ccc([N+](=O)[O-])s2)cc1	100*	1	100	-1	83	8
Cc1ccccc1-n1c(SCC(=O)NC(N)=O)nc2sc(-c3ccccc3)cc2c1=O	99*	0	-1	-21	96*	8
O=C(Nc1ncc([N+](=O)[O-])s1)c1ccc2c(c1)OCO2	·	4	13	-6	·	·
O=C(/C=C/c1ccc2c(c1)OCO2)c1c(O)n(CCC2=CCCCC2)c(=O)[nH]c1=O	100*	2	100	2	100*	1
O=C(/C=C/c1ccco1)NC(=S)Nc1cccc(-c2nc3ccccc3o2)c1	98*	2	-3	-34	15	·
Cc1ccc(C[n+]2c(-c3ccc(C)cc3)cc(-c3ccc(C)cc3)cc2-c2ccc(C)cc2)cc1	101*	-2	100	-2	101*	·
O=[N+]([O-])c1ccc(O)c(C=Nc2ccc3c(c2)OCCO3)c1	74	-4	74	1	92*	3
COC(=O)c1ccc(C(NC(=O)OCc2ccccc2)C(F)=CC(C)C(=O)O)cc1 (stereo not given)	-1	·	·	·	3	17
Cc1cc(O)c2c(c1O)C(=O)[C@]13C(=C2O)C(=O)[C@@H]2[C@@H](O)[C@H]1[C@@H]1[C@H](O)[C@H]3C(=O)C3=C(O)c4c(O)cc(C)c(O)c4C(=O)[C@]312	99*	·	60	4	99*	·
O=C(N/N=C/c1cccc(Oc2ccccc2)c1)c1ccccc1F	·	-1	46	1	·	·
C=CCn1c(Sc2ncc([N+](=O)[O-])s2)n[nH]c1=O	89*	0	-4	1	27	11
Brc1ccc(C2CN3CCSC3=N2)cc1 (stereo not given)	10	·	·	·	9	2
Cc1ccc(-c2nc3ccccc3o2)cc1NC(=S)NC(=O)/C=C/c1ccco1	25	-1	·	-6	6	·
O=C(Nc1ccc(Cl)cc1)/C(=C/c1cccc(O)c1)c1nc2ccccc2s1	89*	0	9	-53	69	2
O=C(Nc1ccc(Cl)c(Cl)c1)c1cccc(S(=O)(=O)NCc2cccnc2)c1	90	-1	2	-66	100*	2
COC(=O)c1ccccc1NC(=O)N1c2ccccc2Sc2ccccc21	94*	3	0	-4	-8	-3
CCn1nc([N+](=O)[O-])c(C(C#N)c2nc3ccccc3n2C)c(Cl)c1=O (stereo not given)	-5	4	1	-3	13	12
O=C(Nc1nnc(C2=COCCO2)o1)c1ccc(F)cc1	-5	3	97	1	16	5
Clc1ccc(CN2CCC3C=CCc4cccc(c43)C2)cc1 (stereo not given)	25	·	·	·	4	2
COC(=O)C1=C(c2ccc(C(C)=O)cc2)CC2CCC1N2C(=O)NC1CC1 (stereo not given)	-2	·	·	·	2	5
CC(NC(=O)c1ccc(F)cc1)c1ccccc1 (stereo not given)	-3	3	14	-4	-16	56*
CN(C)c1ccc(C(=O)Nc2nnc(-c3ccc(Cl)cc3)o2)cc1	1	0	92	16	11	-2
COC(=O)C1CC2CCC(O)CC2N1Cc1ccc(OC)cc1 (stereo not given)	-7	·	·	·	5	2
CCn1c(-c2ccccc2)c(C(=O)CCl)c2ccccc21	99*	2	99	4	97*	15
COc1ccc(N=CC2=C(Nc3ccc(OC)cc3)c3c(C)nn(-c4ccccn4)c3CC2)cc1	·	14*	100	-2	·	·
COC(=O)C1=C(c2cc3ccccc3o2)CC2CCC1N2C(=O)NCc1cccc2ccccc12 (stereo not given)	-7	·	·	·	-3	-2
Cc1ccnc2nc(C(=O)Nc3nc4ccccc4s3)nn12	4	-1	92	0	1	53*
